Records with an inconclusive call do not appear. Values without a mark were called inactive. Calls come from the whole dose curve.
Assay: qHTS assay to identify small molecule agonists of the AP-1 signaling pathway - cell viability counter screen (AID 1159525); note: nearly all actives have a fitted effect of over 55% in size
Conditions: ME-180 (cervical carcinoma) AP-1-bla cells viability, ATP luminescence, 5 h; series mostly up to 76.8 µM; viability change, negative = cytotoxic: at the top concentration
In short: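 AP-1-bla ME-180 cells in Opti-MEM with 0.5% dialyzed FBS, compound exposure 5 h at 37 C in 15-point titration. Viability read in the same wells as ATP content by CellTiter-Glo luminescence, normalised to tetra-n-octylammonium bromide and DMSO controls.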

| SMILES | viability change, negative = cytotoxic |
| --- | --- |
| Cc1ncc(CSSCc2cnc(C)c(O)c2CO)c(CO)c1O | 3.81% [at 35.3 µM] |
| CCCCCCC(CCCCCCCCCCC(=O)OCC(COC(C)=O)OC(C)=O)OC(C)=O (centres undefined) | 6.25% [at 35.3 µM] |
| NC(=O)Nc1nc2ccccc2[nH]1 | -0.25% |
| Cc1nc(-c2ccc(OCC(C)C)c(C#N)c2)sc1C(=O)O | -0.144% [at 35.3 µM] |
| CC(C)[C@H](N)C(=O)OCCOCn1cnc2c(=O)[nH]c(N)nc21 | 2.32% [at 35.3 µM] |
| O=C(O)C(O)[C@H](O)[C@@H](O)[C@H](O)[C@H](O)CO (some centres undefined) | 0.557% |
| CC(O)CN(CCCN(C)C)CCCN(C)C (centres undefined) | 6.99% |
| Cc1cc(C)c(NC(=O)CN(CC(=O)O)CC(=O)O)c(C)c1Br | -0.86% [at 35.3 µM] |
| CCCC=O | -21% |
| CC(C)(O)C(=O)c1ccc(OCCO)cc1 | 5.68% |
| CC(C)(O)c1ccccc1 | 1.98% |
| CCc1cc(S(=O)(=O)O)c2cc(C(C)C)cccc1-2 | 5.91% [at 35.3 µM] |
| Cc1onc(-c2ccccc2)c1-c1ccc(S(N)(=O)=O)cc1 | 3.27% [at 35.3 µM] |
| N#CCc1ccccc1[N+](=O)[O-] | 4.87% |
| O=C1C(CCS(=O)c2ccccc2)C(=O)N(c2ccccc2)N1c1ccccc1 (centres undefined) | -0.295% [at 35.3 µM] |
| CCOC(=O)Cn1c(=O)sc2cccc(Cl)c21 | -0.828% |
| O=C(O)c1cccc(C(=O)O)n1 | 4.47% |
| CCCCCC[C@@H](CCC)C(=O)O | 1.19% [at 35.3 µM] |
| Cc1cc(C)cc(OCC2CNC(=O)O2)c1 (centres undefined) | 5.47% [at 35.3 µM] |
| NC(=O)c1ncn([C@@H]2O[C@H](CO)[C@@H](O)[C@H]2O)c1O | -0.174% [at 35.3 µM] |
| NCCN1CCNC1=O | 3.14% |
| O=C(O)/C=C/c1ccc(Cn2ccnc2)cc1 | -0.0779% [at 35.3 µM] |
| CSc1ccc(C=O)cc1 | 6.25% |
| CCC(C)(C)C1CCC(OC)CC1 (centres undefined) | -0.285% |

From PubChem BioAssay (Tox21)
